Assay results: PubChem BioAssay AID651871 (Sanford-Burnham Center for Chemical Genomics, 2012)
Several values for one entry are separate records, joined by “and”; a condition that tells them apart may be missing. Equal values may be shown once.

These molecules were tested on HL-1 (assay: cardiomyocyte survival under oxidative or metabolic stress – cell-based, panel, H9c2 and HL-1, ATP luminescence, set 2, SAR follow-up (AID 651871;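 note: cells exposed to stressor for 2 h before ATP readout; reference of the scale not given here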)). Details: H9c2/HL-1 cardiomyocytes, 2-deoxyglucose stress, with 2-deoxyglucose, run 14, at 79 µM (top of the series).
CCOC(=O)c1cccc(NC(=O)CNC(=O)c2cc(-c3cc(OC)c(OC)c(OC)c3)nc3ccccc23)c1 was tested, and the activity (protection/inhibition) was 83.5%.
COc1ccc2c(c1OC)C(=O)N1c3ccccc3C(=O)N(Cc3cccc(Cl)c3Cl)C21 (stereo not drawn) was tested, and the activity (protection/inhibition) was 56.3% and -4.31%.
With COc1ccc2nc(-c3cc(OC)c(OC)c(OC)c3)cc(C(=O)NCC(=O)Nc3ccc(C(C)=O)cc3)c2c1 the activity (protection/inhibition) was 66%.
